ERa SRC1 inh: blocks coactivator binding to human estrogen receptor alpha. P03372. TR-FRET ER-alpha LBD / SRC-1 peptide, estradiol-bound. inhibition, % at 25.6 µM. 86,000 compounds, 1.7% hits; in the data active = inhibition above about 50%;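 note: 0% = receptor plus peptide control and 100% = peptide only without receptor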
Target sequence (P03372 whole entry, looked up, the tested form may be a part): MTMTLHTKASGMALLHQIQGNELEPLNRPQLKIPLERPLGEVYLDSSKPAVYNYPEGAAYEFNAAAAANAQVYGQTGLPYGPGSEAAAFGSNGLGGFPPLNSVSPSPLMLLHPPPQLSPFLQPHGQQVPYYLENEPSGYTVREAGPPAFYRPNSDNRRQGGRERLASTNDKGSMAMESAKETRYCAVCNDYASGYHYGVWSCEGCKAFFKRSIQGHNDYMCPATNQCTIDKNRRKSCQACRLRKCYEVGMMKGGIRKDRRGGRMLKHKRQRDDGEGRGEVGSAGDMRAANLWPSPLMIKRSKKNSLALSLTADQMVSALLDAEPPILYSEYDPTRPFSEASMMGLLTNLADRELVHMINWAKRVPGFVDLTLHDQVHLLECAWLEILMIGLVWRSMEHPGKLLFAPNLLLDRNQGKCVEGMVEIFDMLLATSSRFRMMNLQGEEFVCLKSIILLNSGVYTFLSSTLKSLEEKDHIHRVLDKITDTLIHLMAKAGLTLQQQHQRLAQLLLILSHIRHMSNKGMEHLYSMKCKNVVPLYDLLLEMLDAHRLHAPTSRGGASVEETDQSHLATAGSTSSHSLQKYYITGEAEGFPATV
Smad3 inh: Smad3 (human) transcription factor binding inhibition | P84022 | TR-FRET Smad3/Dy647-FoxH1 peptide binding, europium anti-His | inhibition, % at 25 µM | 88,000 compounds, 0.29% hits | AID 630;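 active = compounds that reduce the energy-transfer binding signal between the protein and its labelled peptide by more than half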;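 note: 0% = Smad3 plus labelled peptide maximal FRET and 100% = peptide-only background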
MRP resist rev: reverses drug resistance mediated by MRP; AID 602; H69AR cells + 2 uM doxorubicin, CellTiter-Glo, 72 h; differential viability (reversal), % at 10 µM; 85,000 compounds, 0.04% hits;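 active = viability drop by adding the cancer drug above about 55%, with treated viability meeting a 40% cutoff, limit read from the data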;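 note: viability without doxorubicin minus viability with 2 µM doxorubicin for each compound; larger differential means the compound sensitizes cells more to doxorubicin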
MRP1 act: activates MRP-1; viability increase, % at 10 µM; H69AR cells + doxorubicin, viability rescue, CellTiter-Glo; 140,000 compounds, 0.61% hits;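 active = viability gain under doxorubicin at or above a set limit, the compound median plus 3 SD, cut at about 4.7% in these data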;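 note: MRP-1 overexpressing cells given doxorubicin 25 µM after compound pretreatment; 18-22 h compound pretreatment then 72 h with doxorubicin before readout; 0% = doxorubicin-only wells and 100% = vehicle-treated cells without doxorubicin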
ERa SRC1 pot: ER-alpha (human) coactivator binding potentiation; P03372; TR-FRET ERalpha-LBD/SRC-Cy5 coactivator binding, 2 h; 100 = basal binding, no effect; coactivator binding (% of control), % at 25.6 µM; 86,000 compounds, 1.3% hits; AID 639; in the data active = activity above about 200%;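 note: binding measured in presence of low estradiol as agonist stimulus; 0% = peptide alone without receptor and 100% = receptor with peptide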
ERb SRC1 inh: ER-beta (human) coactivator binding inhibition. Q92731. TR-FRET ER-beta LBD / SRC1-Cy5 peptide binding; receptor agonist-loaded with 1 µM estradiol. inhibition, % at 25.6 µM. 86,000 compounds, 1.3% hits;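 active = compounds whose percent inhibition of the receptor-coactivator binding signal exceeds about 50% in the single-dose screen, limit read from the data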;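 note: 0% = receptor plus peptide wells without compound and 100% = peptide-only wells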
* hit, by the source's call; [ ] = another dose, or the depositor's remark. Hits are enriched below; roughly 2.9% of the tested compounds scored in any of these assays.

For COc1ccc(NC(=O)COC(=O)[C@@H]2CCCN2C(=O)c2cccs2)c(OC)c1 the results were MRP1 act 0.
CCCCCCc1nc2ccccc2c(=O)n1NC(=O)c1c(O)c2cccc3c2n(c1=O)CC3 was read as ERa SRC1 inh 12, Smad3 inh -9, MRP resist rev -45, ERa SRC1 pot 100 and ERb SRC1 inh 25.
`Cc1nc(/N=C(\N)NC(=O)N2c3ccccc3Sc3ccccc32)nc2ccccc12` gave MRP1 act 6.5*.
Screening Cc1ccc(NC(=O)CSc2nnc(-c3ccccc3Br)o2)cc1C returned ERa SRC1 inh 3, Smad3 inh -9, MRP resist rev -13, MRP1 act -1, ERa SRC1 pot 96 and ERb SRC1 inh 5.
Screening NC(=O)c1c(NC(=O)CSc2nnc(-c3ccco3)n2-c2ccccc2)sc2c1CCC2 returned ERa SRC1 inh 94*[fluorescence artefact?], Smad3 inh 14, MRP resist rev -39, MRP1 act -2, ERa SRC1 pot 28 and ERb SRC1 inh 82*[fluorescence artefact?].
Screening COc1ccccc1NC(=O)c1cccs1 returned MRP1 act -1.
For O=C(COc1ccc(Br)cc1)Nc1ccc(-c2nnc(-c3ccco3)o2)cc1 the results were ERa SRC1 inh 4, Smad3 inh -5, MRP resist rev 5, MRP1 act 3, ERa SRC1 pot 268*[fluorescence artefact?] and ERb SRC1 inh 3.
Screening CCCCSc1nnc2c(n1)[nH]c1ccccc12 returned ERa SRC1 inh 56*, Smad3 inh 23, MRP resist rev 11, MRP1 act -1, ERa SRC1 pot 157 and ERb SRC1 inh 44.
`CCn1c(COc2ccc(Cl)cc2)nnc1SC1CCc2ccccc2C1=O` (centres undefined) gave MRP1 act 7.1*.
CCc1[nH]nc2c1C(c1cccc(OC(=O)N3CCOCC3)c1)C(C#N)=C(N)O2 (centres undefined) was read as ERa SRC1 inh -32, Smad3 inh 0, MRP resist rev 24, MRP1 act -2, ERa SRC1 pot 563* and ERb SRC1 inh -4.
NC(=O)c1c(NC(=O)COC(=O)CSc2nnc(-c3ccc(Cl)cc3)o2)sc2c1CCC2 was read as ERa SRC1 inh 58*[fluorescence artefact?], Smad3 inh 11, MRP resist rev 6, MRP1 act -3, ERa SRC1 pot 41 and ERb SRC1 inh 46.
Screening O=c1[nH]c2cc3c(cc2cc1CN(Cc1cccs1)Cc1nnnn1Cc1ccco1)OCCO3 returned ERa SRC1 inh 51*, Smad3 inh 7, MRP resist rev 5, MRP1 act -2, ERa SRC1 pot 124 and ERb SRC1 inh 50.
`Cc1nnc(Sc2nc(Sc3nnc(C)s3)nc(N3CCN(C)CC3)n2)s1` gave ERa SRC1 inh -14, Smad3 inh 3, MRP resist rev 0, ERa SRC1 pot 111 and ERb SRC1 inh 60*[fluorescence artefact?].
`COc1ccc(/C=N/NC(=O)O)cc1` gave Smad3 inh 12.
`Cc1cc(C)cc(-n2c(=O)c3sccc3n(CC(=O)NCc3ccco3)c2=O)c1` gave ERa SRC1 inh -2, Smad3 inh -2, MRP resist rev 4, MRP1 act -2, ERa SRC1 pot 104 and ERb SRC1 inh 80*[fluorescence artefact?].
For Cc1cc(C2(c3cc(C)c(O)c(C(=O)O)c3)OS(=O)(=O)c3ccccc32)cc(C(=O)O)c1O the results were Smad3 inh 20.
For CSc1ncccc1C(=O)Nc1nc2ccc(Oc3ccccc3)cc2s1 the results were MRP1 act 4.8*.
For Clc1cc2c(c(CSC3=NCN(CC4CC4)CN3)c1)OCOC2 the results were Smad3 inh 4.
`COc1ccc2c(CC(=O)OCC(=O)Nc3sc4c(c3C#N)CCC(C)C4)coc2c1` (centres undefined) gave MRP1 act -3.
CSCC[C@@H](C(=O)O)N(C)C was read as Smad3 inh 2.
Screening CCCCCOc1ccc(CSc2ncn[nH]2)cc1 returned ERa SRC1 inh -4, Smad3 inh 5, MRP resist rev 18, MRP1 act 6.3*, ERa SRC1 pot 88 and ERb SRC1 inh -6.
Nc1nc(-c2cccnc2)cc(-c2cc(-c3cccnc3)nc(N)n2)n1 was read as Smad3 inh 1.
`CCOC(=O)c1ccc(Nc2ncnc3c2cnn3C)cc1` gave ERa SRC1 inh -3, Smad3 inh -6, MRP resist rev 0, MRP1 act -1, ERa SRC1 pot 111 and ERb SRC1 inh 72*[fluorescence artefact?].
Cc1ccc(SCC(=O)NC(=O)NCc2ccco2)cc1C was read as MRP1 act -1.
`Cc1nnc(SCC(=O)NC(=O)NCc2ccco2)n1Cc1ccccc1` gave ERa SRC1 inh 52*, Smad3 inh 28, MRP resist rev 11, MRP1 act -1, ERa SRC1 pot 150 and ERb SRC1 inh 33.
Screening COc1ccc2cc3cc(C(=O)Nc4ccc5c(c4)OCO5)oc3nc2c1 returned ERa SRC1 inh 23, Smad3 inh -17, MRP resist rev -7, MRP1 act -4, ERa SRC1 pot 159 and ERb SRC1 inh 39.
Cc1ncc(CSC(=N)N)n1Cc1ccccc1 was read as Smad3 inh 8.
Screening CCOc1ncccc1C(=O)OCc1cc(=O)n2c(n1)sc1ccccc12 returned ERa SRC1 inh 84*[fluorescence artefact?], Smad3 inh 8, MRP resist rev 7, ERa SRC1 pot 115 and ERb SRC1 inh 56*[fluorescence artefact?].
Screening N#CC(c1ccccc1)(c1ncc(C(F)(F)F)cc1Cl)N1CCOCC1 (centres undefined) returned MRP1 act 0.
Screening C[C@@H](CSC(=N)N)C(N)=O returned Smad3 inh -8.
Screening CSc1nnc(Cc2cc(=O)[nH]c(=O)[nH]2)n1-c1cc(C)ccc1C returned ERa SRC1 inh 9, Smad3 inh -6, MRP resist rev 5, MRP1 act -2, ERa SRC1 pot 94 and ERb SRC1 inh 1.
`COc1ccccc1-c1nnc2sc(-c3cc4ccccc4o3)nn12` gave ERa SRC1 inh -11, Smad3 inh 10, MRP resist rev -30, MRP1 act -2, ERa SRC1 pot 94 and ERb SRC1 inh -6.
CN(C)Cc1ccc(-c2cc3onc(-c4ccccc4)c3c(=O)n2C)cc1 was read as Smad3 inh -9.

Compound activity deposited in PubChem by several laboratories.
